Records with an inconclusive call do not appear. Some compounds were tested as several samples or in several runs, with calls that do not always agree. The source made the active and inactive calls. Unless noted, the call rests on the fitted dose curve.
Experiment: qHTS assay to identify small molecule agonists of the hypoxia (HIF-1) signaling pathway (AID 1224846; active means well fitted activation curve with a large enough effect in the signal ratio in the repeat runs, not every such curve was filed as active; the % refers to the signal ratio)
Conditions: HRE-bla ME-180 cells, beta-lactamase ratio, 17 h; series mostly up to 76.8 µM; activation: at the top concentration
Procedure, shortened: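 A low-serum medium (0.5% dialyzed FBS) holding 2,000 HRE-bla ME-180 cells per well is preincubated for 5 hrs, dosed with compounds by pintool, and kept a further 17 hrs at 37C, 5% CO2 before CCF4-AM FRET detection of beta-lactamase.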
On the % scale 0 is the no-effect control and ±100 the full control effect.

Row | SMILES | activation | Potency
1 | Nc1c(Cl)cc(Cl)cc1Cl | 0.975% (inactive) | 
2 | CC(NN)c1ccccc1 (centres undefined) | -1.03% [at 15.8 µM] (inactive) | 
3 | COc1cc(/C=C/C(=O)O[C@H]2CC[C@]34C[C@]35CC[C@]3(C)[C@@H]([C@H](C)CCC=C(C)C)CC[C@@]3(C)[C@@H]5CC[C@H]4C2(C)C)ccc1O | 3.16% [at 35.5 µM] (inactive) | 
4 | CCC(N)(CO)CO | -1.74% (inactive) | 
5 | CC1=NC(C)OC1C (centres undefined) | 0.492% (inactive) | 
6 | CC(C)(C)C(=O)OCOC(=O)C1N2C(=O)CC2S(=O)(=O)C1(C)C (centres undefined) | -0.656% [at 35.5 µM] (inactive) | 
7 | OCCCCCCCCCCCCBr | 0.0629% (inactive) | 
8 | CCN(CCC#N)c1ccc(N=Nc2c(Cl)cc([N+](=O)[O-])cc2Cl)cc1 | 3.27% (inactive) | 
9 | COC(=O)C1=C(C)NC(C)=C(C(=O)OCC(C)C)C1c1ccccc1[N+](=O)[O-] (centres undefined) | -0.864% [at 35.5 µM] (inactive) | 
10 | N#CC1(c2ccc(F)cc2)CCC(=O)CC1 | -0.633% [at 35.5 µM] (inactive) | 
11 | CCCCCCCCCCC=O | -0.404% (inactive) | 
12 | CN(C)c1ccc(SC#N)cc1 | 0.025% (inactive) | 
13 | CCCCCCCCOc1ccccc1C(=O)Nc1ccc(C(=O)OCC[N+](C)(CC)CC)cc1 | 3.38% [at 35.5 µM] (inactive) | 
14 | CC(C)(C)c1ccc(C(=O)O)cc1 | -1.01% (inactive) | 
15 | CC(C)(C)C1CCC(CC2=C(O)c3ccccc3C(=O)C2=O)CC1 (centres undefined) | -1.26% [at 35.5 µM] (inactive) | 
16 | O=C1c2ccccc2Cc2ccccc21 | 0.757% (inactive) | 
17 | Cc1nc(-c2ccc3c(c2)CCN(CCC2CCC(NC(=O)/C=C/c4ccc(F)cc4)CC2)CC3)no1 (centres undefined) | 8.78% [at 35.5 µM] (inactive) | 
18 | NC(=O)NS(=O)(=O)c1ccc(N)cc1 | -1.13% [at 35.5 µM] (inactive) | 

Row | SMILES | activation | Potency
19 | CCC1OCC(COc2ccc(Oc3ccccc3)cc2)O1 (centres undefined) | 2.66% (inactive) | 
20 | c1ccc(CSCc2ccccc2)cc1 | 0.028% (inactive) | 
21 | Cc1cc(O)c(Cl)c(C)c1Cl | 1.36% (inactive) | 
22 | Cc1c(C)c2c(c(C)c1O)CCC(C)(COc1ccc(CC3SC(=O)NC3=O)cc1)O2 (centres undefined) |  | inactive
23 | C[C@H]1[C@H]2CC[C@H]3[C@@H]4CC=C5C[C@@H](N(C)C)CC[C@]5(C)[C@H]4CC[C@]23CN1C | 1.31% [at 35.5 µM] (inactive) | 
24 | CCCCCOC(=O)CCCC | 0.487% (inactive) | 
25 | CSc1cnc(C)cn1 | -0.229% [at 199 µM] (inactive) | 
26 | O=c1[nH]cnc2nc[nH]c12 | 0.381% [at 35.5 µM] (inactive) | 
27 | Cc1cc(N)c(S(=O)(=O)O)cc1Cl | -0.0385% (inactive) | 
28 | Fc1ccc([C@@H]2CCNC[C@H]2COc2ccc3c(c2)OCO3)cc1 | 5.35% [at 35.5 µM] (inactive) | 
29 | C/C=C(\C)C(=O)OCc1ccccc1 | -0.642% (inactive) | 
30 | CCCCCCCC(=O)[O-].CCCCCCCC(=O)[O-].[Zn+2] | -0.75% [at 35.5 µM] (inactive) | 
31 | C1CCCC1 | -0.84% (inactive) | 
32 | C/C=C1/C(=O)C[C@H]2[C@@H]3CCC4=CC(=O)CC[C@]4(C)[C@H]3CC[C@]12C | 0.161% (inactive) | 
33 | CN(C)CCCOC1(Cc2ccccc2)CCCCCC1 | 1.88% [at 35.5 µM] (inactive) | 
34 | CCC(C)(C)C1CCCCC1OC(C)=O (centres undefined) | -0.422% (inactive) | 
35 | O=C(O)c1ccc(Cl)c(Cl)c1 | -0.246% (inactive) | 
36 | Cc1ccc(O)c(C(C)(C)C)c1 |  | inactive

Experiment: qHTS assay to identify small molecule agonists of H2AX - cell viability counter screen (AID 1224847); further: nearly all actives have a fitted effect of over 30% in size; further: potency means the concentration at half of the fitted maximal effect; on activity change, negative = cytotoxicity: top concentration of the series differs between compounds
Conditions: CHO-K1 viability, CellTiter-Glo luminescence, 3 h; series mostly up to 70.9 µM; activity change, negative = cytotoxicity: at the top concentration
Procedure, shortened: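 Read-out: CellTiter-Glo luminescence, 30 min RT. Cells: wild-type CHO-K1, 1000/well, 10% FBS, plated overnight at 37C. Treatment: 15 concentrations, 3 hr, 37C, 0.76% DMSO.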

Row | SMILES | activity change, negative = cytotoxicity | Potency
37 | Nc1c(Cl)cc(Cl)cc1Cl | 2.21% [at 154 µM] (inactive) | 
38 | CC(NN)c1ccccc1 (centres undefined) | -4.32% [at 31.6 µM] (inactive) | 
39 | COc1cc(/C=C/C(=O)O[C@H]2CC[C@]34C[C@]35CC[C@]3(C)[C@@H]([C@H](C)CCC=C(C)C)CC[C@@]3(C)[C@@H]5CC[C@H]4C2(C)C)ccc1O | -1.17% (inactive) | 
40 | CC1=NC(C)OC1C (centres undefined) | -1.19% [at 154 µM] (inactive) | 
41 | CC(C)(C)C(=O)OCOC(=O)C1N2C(=O)CC2S(=O)(=O)C1(C)C (centres undefined) | 2% (inactive) | 
42 | OCCCCCCCCCCCCBr |  | 102 µM (active)
43 | CCN(CCC#N)c1ccc(N=Nc2c(Cl)cc([N+](=O)[O-])cc2Cl)cc1 |  | 56.6 µM (active)
44 | COC(=O)C1=C(C)NC(C)=C(C(=O)OCC(C)C)C1c1ccccc1[N+](=O)[O-] (centres undefined) |  | 127 µM (active) and inactive
45 | N#CC1(c2ccc(F)cc2)CCC(=O)CC1 | 2.43% (inactive) | 
46 | CCCCCCCCCCC=O | 2.97% [at 154 µM] (inactive) | 
47 | CN(C)c1ccc(SC#N)cc1 | -0.999% [at 154 µM] (inactive) | 
48 | CCCCCCCCOc1ccccc1C(=O)Nc1ccc(C(=O)OCC[N+](C)(CC)CC)cc1 |  | 24.7 µM (active)
49 | CC(C)(C)c1ccc(C(=O)O)cc1 | -4.22% [at 154 µM] (inactive) | 
50 | CC(C)(C)C1CCC(CC2=C(O)c3ccccc3C(=O)C2=O)CC1 (centres undefined) | -8.6% (inactive) | 
51 | O=C1c2ccccc2Cc2ccccc21 | -0.0968% [at 154 µM] (inactive) | 
52 | Cc1nc(-c2ccc3c(c2)CCN(CCC2CCC(NC(=O)/C=C/c4ccc(F)cc4)CC2)CC3)no1 (centres undefined) | -8.06% (inactive) | 
53 | NC(=O)NS(=O)(=O)c1ccc(N)cc1 | -4.77% (inactive) | 

Row | SMILES | activity change, negative = cytotoxicity | Potency
54 | c1ccc(CSCc2ccccc2)cc1 | -4.88% [at 154 µM] (inactive) | 
55 | Cc1cc(O)c(Cl)c(C)c1Cl |  | 101 µM (active)
56 | Cc1c(C)c2c(c(C)c1O)CCC(C)(COc1ccc(CC3SC(=O)NC3=O)cc1)O2 (centres undefined) | 7.32% (inactive) | 
57 | C[C@H]1[C@H]2CC[C@H]3[C@@H]4CC=C5C[C@@H](N(C)C)CC[C@]5(C)[C@H]4CC[C@]23CN1C | -1.21% (inactive) | 
58 | CCCCCOC(=O)CCCC | -8.71% [at 154 µM] (inactive) | 
59 | CSc1cnc(C)cn1 | -0.0922% [at 401 µM] (inactive) | 
60 | Cc1cc(N)c(S(=O)(=O)O)cc1Cl | 6.39% [at 154 µM] (inactive) | 
61 | Fc1ccc([C@@H]2CCNC[C@H]2COc2ccc3c(c2)OCO3)cc1 | -6.6% (inactive) | 
62 | C/C=C(\C)C(=O)OCc1ccccc1 | -8.82% [at 154 µM] (inactive) | 
63 | CCCCCCCC(=O)[O-].CCCCCCCC(=O)[O-].[Zn+2] | 6.8% (inactive) | 
64 | C1CCCC1 | 3.81% [at 154 µM] (inactive) | 
65 | C/C=C1/C(=O)C[C@H]2[C@@H]3CCC4=CC(=O)CC[C@]4(C)[C@H]3CC[C@]12C | -13.1% [at 154 µM] (inactive) | 
66 | CN(C)CCCOC1(Cc2ccccc2)CCCCCC1 | -6.74% (inactive) | 
67 | CCC(C)(C)C1CCCCC1OC(C)=O (centres undefined) | 4.38% [at 154 µM] (inactive) | 
68 | O=C(O)c1ccc(Cl)c(Cl)c1 | 4.14% [at 154 µM] (inactive) | 
69 | Cc1ccc(O)c(C(C)(C)C)c1 |  | 89.6 µM (active)
